# From article PMC7862700, “An all-to-all approach to the identification of sequence-specific readers for epigenetic DNA modifications on cytosine”
# Key:
# Test in all cases: DAPPL (digital affinity profiling via proximity ligation, sequencing); 10 mM Tris-HCl pH 7.5, 50 mM NaCl, 1 mM DTT, 4% glycerol, room temperature, 30 min; GST-TFs on glutathione beads, 16-mer random dsDNA library, 0.1% formaldehyde crosslink after washing; high values mean tight binding
# FEV = molecular target: T1, FEV (Homo sapiens, UniProt Q99581 1-238); details: protein: recombinant; tags: N-terminal GST; dsDNA, one strand shown
# T1 sequence: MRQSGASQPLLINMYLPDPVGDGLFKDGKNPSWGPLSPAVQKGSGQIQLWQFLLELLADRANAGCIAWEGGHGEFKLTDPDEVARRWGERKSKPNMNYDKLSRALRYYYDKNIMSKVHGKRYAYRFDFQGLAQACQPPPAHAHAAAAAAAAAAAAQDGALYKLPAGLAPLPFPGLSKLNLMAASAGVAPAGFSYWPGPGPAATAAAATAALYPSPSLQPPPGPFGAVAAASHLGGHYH
# Method in brief: (§1)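 Each value of binding signal is a hexamer's read frequency for a factor divided by the same hexamer's frequency in the tag-only sample. Barcoded, bead-captured GST fusions of human transcription factors made in yeast were pooled with that sample and incubated with 200 nmole of a random double-stranded 16-mer DNA library in Tris/NaCl/DTT/glycerol buffer at room temperature for 30 min. Washing, 0.1% formaldehyde crosslinking, proximity ligation, PCR and Illumina NextSeq500 sequencing followed.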
# ETV5 = ETV5 (Homo sapiens, UniProt P41161 1-510); details: protein: recombinant; tags: N-terminal GST; dsDNA, one strand shown
# Method in brief: as §1
# HSF1 = HSF1 (Homo sapiens, UniProt Q00613 1-529); details: protein: recombinant; tags: N-terminal GST; chain copies: 3; dsDNA, one strand shown
# Method in brief: as §1
# SPIC = molecular target: T2, SPIC (Homo sapiens, UniProt Q8N5J4 1-248); details: protein: recombinant; tags: N-terminal GST; dsDNA, one strand shown
# T2 sequence: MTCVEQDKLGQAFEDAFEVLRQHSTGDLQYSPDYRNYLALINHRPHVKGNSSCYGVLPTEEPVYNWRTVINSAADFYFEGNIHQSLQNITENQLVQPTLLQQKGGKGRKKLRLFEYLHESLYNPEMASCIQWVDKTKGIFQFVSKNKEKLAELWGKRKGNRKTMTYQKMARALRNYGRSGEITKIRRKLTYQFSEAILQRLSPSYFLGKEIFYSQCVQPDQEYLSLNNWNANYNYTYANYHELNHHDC
# Method in brief: as §1
# ELF4 = ELF4 (Homo sapiens, UniProt Q99607 1-663); details: protein: recombinant; tags: N-terminal GST; dsDNA, one strand shown
# Method in brief: as §1
# ELK4 = molecular target: T3, ELK4 (Homo sapiens, UniProt P28324-2 1-405); details: protein: recombinant; tags: N-terminal GST; dsDNA, one strand shown
# T3 sequence: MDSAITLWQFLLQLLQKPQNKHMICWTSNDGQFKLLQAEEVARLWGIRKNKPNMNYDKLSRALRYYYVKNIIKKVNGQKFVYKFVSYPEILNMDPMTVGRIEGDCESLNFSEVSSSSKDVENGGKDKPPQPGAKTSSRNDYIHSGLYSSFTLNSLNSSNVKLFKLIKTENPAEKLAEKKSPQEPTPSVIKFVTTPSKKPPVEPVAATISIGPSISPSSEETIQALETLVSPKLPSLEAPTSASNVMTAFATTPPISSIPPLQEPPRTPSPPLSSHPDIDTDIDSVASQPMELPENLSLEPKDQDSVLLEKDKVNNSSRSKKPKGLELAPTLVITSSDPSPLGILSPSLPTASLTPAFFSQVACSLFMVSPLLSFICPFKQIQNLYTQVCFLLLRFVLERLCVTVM
# Method in brief: as §1
# ETV2 = molecular target: T4, ETV2 (Homo sapiens, UniProt O00321 1-342); details: protein: recombinant; tags: N-terminal GST; dsDNA, one strand shown
# T4 sequence: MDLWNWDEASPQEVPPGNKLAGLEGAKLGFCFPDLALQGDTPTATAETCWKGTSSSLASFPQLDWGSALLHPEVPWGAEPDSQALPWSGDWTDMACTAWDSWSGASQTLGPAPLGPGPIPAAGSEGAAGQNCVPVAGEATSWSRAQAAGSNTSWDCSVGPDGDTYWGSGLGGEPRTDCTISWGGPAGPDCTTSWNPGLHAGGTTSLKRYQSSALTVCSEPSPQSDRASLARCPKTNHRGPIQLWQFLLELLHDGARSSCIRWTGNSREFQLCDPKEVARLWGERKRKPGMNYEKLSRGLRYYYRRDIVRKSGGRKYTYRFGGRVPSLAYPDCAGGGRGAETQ
# Method in brief: as §1
# ELF3 = molecular target: T5, ELF3 (Homo sapiens, UniProt P78545 1-371); details: protein: recombinant; tags: N-terminal GST; dsDNA, one strand shown
# T5 sequence: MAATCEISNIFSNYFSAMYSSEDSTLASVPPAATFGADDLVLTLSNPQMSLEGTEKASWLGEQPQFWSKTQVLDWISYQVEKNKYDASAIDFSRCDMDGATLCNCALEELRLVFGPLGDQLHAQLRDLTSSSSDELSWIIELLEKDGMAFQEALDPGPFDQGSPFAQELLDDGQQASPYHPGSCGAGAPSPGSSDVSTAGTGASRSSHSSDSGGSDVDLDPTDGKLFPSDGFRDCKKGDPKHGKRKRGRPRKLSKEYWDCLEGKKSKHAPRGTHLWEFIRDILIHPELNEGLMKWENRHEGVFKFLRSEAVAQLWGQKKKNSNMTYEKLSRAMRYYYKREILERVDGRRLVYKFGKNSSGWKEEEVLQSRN
# Method in brief: as §1
# CRX = CRX (Homo sapiens, UniProt O43186 1-299); details: protein: recombinant; tags: N-terminal GST; dsDNA, one strand shown
# Method in brief: as §1
# ETV1 = ETV1 (Homo sapiens, UniProt P50549 1-477); details: protein: recombinant; tags: N-terminal GST; dsDNA, one strand shown
# Method in brief: as §1
# ERF = molecular target: T6, ERF (Homo sapiens, UniProt P50548 1-548); details: protein: recombinant; tags: N-terminal GST; dsDNA, one strand shown
# T6 sequence: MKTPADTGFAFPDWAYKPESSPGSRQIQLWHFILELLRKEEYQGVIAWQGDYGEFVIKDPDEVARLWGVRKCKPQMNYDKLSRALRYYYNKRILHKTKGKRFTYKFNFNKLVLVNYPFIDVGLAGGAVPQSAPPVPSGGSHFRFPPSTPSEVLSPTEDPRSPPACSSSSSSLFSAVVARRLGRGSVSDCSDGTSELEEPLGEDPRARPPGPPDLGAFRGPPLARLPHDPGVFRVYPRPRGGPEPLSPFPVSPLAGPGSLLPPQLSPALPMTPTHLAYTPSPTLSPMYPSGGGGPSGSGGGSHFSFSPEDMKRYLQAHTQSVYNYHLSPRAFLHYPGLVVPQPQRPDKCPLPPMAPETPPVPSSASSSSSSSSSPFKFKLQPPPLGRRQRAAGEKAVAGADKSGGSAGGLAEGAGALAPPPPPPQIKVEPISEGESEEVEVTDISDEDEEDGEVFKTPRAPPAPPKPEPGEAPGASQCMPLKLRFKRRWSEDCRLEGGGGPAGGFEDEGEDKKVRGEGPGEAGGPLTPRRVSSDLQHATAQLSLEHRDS
# Method in brief: as §1
# ETV3L = molecular target: T7, ETV3L (Homo sapiens, UniProt Q6ZN32 1-361); details: protein: recombinant; tags: N-terminal GST; dsDNA, one strand shown
# T7 sequence: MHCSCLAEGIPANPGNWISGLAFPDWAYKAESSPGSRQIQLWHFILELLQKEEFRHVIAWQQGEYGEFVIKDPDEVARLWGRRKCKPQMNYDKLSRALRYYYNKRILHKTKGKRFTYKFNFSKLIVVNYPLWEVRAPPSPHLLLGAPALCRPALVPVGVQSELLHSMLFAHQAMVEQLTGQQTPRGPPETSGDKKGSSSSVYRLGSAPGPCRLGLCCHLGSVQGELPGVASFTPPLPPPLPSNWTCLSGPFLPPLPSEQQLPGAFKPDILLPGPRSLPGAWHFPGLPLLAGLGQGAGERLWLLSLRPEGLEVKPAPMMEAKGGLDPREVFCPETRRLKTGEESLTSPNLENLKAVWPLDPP
# Method in brief: as §1
# ETS2 = molecular target: T8, ETS2 (Homo sapiens, UniProt P15036 1-469); details: protein: recombinant; tags: N-terminal GST; dsDNA, one strand shown
# T8 sequence: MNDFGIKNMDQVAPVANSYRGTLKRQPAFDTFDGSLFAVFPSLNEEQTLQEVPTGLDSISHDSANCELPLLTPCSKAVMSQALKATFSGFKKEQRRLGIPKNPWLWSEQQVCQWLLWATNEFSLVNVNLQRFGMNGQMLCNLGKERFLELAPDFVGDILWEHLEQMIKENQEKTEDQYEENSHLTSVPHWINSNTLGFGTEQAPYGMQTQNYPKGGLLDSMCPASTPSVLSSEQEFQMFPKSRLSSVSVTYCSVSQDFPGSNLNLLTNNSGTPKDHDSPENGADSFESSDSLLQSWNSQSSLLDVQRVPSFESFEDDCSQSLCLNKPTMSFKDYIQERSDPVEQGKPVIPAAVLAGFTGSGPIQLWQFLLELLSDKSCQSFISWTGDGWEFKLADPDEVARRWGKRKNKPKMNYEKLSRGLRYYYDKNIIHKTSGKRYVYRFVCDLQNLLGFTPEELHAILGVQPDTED
# Method in brief: as §1
# SPDEF = molecular target: T9, SPDEF (Homo sapiens, UniProt O95238 1-335); details: protein: recombinant; tags: N-terminal GST; dsDNA, one strand shown
# T9 sequence: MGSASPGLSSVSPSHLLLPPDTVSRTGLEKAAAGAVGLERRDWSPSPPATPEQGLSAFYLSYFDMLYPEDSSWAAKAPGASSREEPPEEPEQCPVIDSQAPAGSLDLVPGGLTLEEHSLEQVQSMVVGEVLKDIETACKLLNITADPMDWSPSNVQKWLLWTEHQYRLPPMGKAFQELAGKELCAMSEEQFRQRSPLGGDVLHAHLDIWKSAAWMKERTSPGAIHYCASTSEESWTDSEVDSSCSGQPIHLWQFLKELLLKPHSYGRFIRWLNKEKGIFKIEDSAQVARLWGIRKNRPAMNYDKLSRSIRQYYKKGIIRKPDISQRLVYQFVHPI
# Method in brief: as §1
# ETV7 = molecular target: T10, ETV7 (Homo sapiens, UniProt Q9Y603 1-341); details: protein: recombinant; tags: N-terminal GST; dsDNA, one strand shown
# T10 sequence: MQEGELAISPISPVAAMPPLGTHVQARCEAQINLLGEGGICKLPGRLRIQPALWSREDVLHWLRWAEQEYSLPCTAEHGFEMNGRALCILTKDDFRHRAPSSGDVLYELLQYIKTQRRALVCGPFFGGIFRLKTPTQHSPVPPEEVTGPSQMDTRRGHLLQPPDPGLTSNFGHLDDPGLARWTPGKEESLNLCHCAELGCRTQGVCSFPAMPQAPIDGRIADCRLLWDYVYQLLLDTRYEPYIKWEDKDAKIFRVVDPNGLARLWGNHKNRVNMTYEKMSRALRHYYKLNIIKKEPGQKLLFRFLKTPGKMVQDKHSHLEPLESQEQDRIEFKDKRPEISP
# Method in brief: as §1
# ELF5 = molecular target: T11, ELF5 (Homo sapiens, UniProt Q9UKW6-2 1-255); details: protein: recombinant; tags: N-terminal GST; dsDNA, one strand shown
# T11 sequence: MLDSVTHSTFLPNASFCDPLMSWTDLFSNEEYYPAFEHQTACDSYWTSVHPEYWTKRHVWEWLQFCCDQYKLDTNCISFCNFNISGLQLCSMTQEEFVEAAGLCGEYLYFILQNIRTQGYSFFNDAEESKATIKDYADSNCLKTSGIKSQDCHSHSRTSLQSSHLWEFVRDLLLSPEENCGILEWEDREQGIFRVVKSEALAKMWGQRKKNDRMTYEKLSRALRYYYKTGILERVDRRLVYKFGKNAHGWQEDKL
# Method in brief: as §1
# ETV3 = molecular target: T12, ETV3 (Homo sapiens, UniProt P41162-2 1-143); details: protein: recombinant; tags: N-terminal GST; dsDNA, one strand shown
# T12 sequence: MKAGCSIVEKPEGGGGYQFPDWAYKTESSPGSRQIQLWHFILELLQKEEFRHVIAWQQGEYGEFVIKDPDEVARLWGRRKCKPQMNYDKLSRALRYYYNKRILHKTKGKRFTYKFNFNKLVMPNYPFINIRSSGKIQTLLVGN
# Method in brief: as §1
# ETV6 = ETV6 (Homo sapiens, UniProt P41212 1-452); details: protein: recombinant; tags: N-terminal GST; dsDNA, one strand shown
# Method in brief: as §1
# Sequence of CRX (O43186 whole entry): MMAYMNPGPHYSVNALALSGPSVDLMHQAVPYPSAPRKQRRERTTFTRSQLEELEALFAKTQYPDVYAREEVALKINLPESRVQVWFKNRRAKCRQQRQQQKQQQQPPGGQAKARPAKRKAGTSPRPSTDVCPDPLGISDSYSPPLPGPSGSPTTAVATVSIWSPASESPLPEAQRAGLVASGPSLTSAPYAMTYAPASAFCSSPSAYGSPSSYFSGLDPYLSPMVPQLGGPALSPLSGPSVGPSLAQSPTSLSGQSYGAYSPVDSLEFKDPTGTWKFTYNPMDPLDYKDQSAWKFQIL
# Sequence of ETV6 (P41212 whole entry): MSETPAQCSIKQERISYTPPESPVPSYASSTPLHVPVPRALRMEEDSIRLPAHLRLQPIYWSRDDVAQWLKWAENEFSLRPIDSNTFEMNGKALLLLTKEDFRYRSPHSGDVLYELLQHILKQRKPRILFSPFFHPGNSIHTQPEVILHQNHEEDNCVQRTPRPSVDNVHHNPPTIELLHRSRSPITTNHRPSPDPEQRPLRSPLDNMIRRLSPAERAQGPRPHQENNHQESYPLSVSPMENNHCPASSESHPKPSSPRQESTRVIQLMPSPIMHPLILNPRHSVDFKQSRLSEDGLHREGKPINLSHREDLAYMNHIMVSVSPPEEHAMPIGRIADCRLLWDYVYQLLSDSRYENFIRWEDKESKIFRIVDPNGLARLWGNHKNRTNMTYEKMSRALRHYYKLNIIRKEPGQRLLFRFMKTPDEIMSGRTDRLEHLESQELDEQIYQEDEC
# Sequence of ETV5 (P41161 whole entry): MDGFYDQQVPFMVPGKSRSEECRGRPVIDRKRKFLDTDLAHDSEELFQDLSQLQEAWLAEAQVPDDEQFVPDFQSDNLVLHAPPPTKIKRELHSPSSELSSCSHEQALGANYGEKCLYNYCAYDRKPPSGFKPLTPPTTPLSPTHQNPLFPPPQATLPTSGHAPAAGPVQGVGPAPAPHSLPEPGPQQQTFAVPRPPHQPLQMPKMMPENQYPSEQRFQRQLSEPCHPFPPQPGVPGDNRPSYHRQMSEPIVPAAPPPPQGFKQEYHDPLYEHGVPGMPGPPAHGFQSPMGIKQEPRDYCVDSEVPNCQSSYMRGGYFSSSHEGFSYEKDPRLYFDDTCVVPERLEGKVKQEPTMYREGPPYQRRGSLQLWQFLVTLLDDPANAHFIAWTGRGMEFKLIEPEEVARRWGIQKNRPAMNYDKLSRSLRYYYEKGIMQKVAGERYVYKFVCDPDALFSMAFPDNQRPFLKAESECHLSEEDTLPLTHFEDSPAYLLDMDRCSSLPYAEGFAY
# Sequence of ELF4 (Q99607 whole entry): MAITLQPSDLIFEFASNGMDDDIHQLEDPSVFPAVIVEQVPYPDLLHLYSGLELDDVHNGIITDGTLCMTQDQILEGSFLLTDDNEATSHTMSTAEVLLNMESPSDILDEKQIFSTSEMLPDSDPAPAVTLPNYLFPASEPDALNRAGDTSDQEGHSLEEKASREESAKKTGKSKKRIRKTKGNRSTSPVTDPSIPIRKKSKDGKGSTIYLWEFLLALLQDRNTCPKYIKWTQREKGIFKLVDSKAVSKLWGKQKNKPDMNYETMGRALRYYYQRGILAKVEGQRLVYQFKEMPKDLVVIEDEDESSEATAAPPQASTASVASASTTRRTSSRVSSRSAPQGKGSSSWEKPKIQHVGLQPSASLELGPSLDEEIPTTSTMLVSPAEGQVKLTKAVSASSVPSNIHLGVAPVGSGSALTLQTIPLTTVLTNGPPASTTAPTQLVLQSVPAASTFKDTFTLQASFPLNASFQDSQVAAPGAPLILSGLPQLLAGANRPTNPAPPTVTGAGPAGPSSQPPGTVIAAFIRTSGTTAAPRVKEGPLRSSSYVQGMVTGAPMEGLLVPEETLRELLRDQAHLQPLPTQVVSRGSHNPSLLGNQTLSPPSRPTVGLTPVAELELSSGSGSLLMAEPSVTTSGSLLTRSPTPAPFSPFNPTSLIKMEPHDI
# Sequence of HSF1 (Q00613 whole entry): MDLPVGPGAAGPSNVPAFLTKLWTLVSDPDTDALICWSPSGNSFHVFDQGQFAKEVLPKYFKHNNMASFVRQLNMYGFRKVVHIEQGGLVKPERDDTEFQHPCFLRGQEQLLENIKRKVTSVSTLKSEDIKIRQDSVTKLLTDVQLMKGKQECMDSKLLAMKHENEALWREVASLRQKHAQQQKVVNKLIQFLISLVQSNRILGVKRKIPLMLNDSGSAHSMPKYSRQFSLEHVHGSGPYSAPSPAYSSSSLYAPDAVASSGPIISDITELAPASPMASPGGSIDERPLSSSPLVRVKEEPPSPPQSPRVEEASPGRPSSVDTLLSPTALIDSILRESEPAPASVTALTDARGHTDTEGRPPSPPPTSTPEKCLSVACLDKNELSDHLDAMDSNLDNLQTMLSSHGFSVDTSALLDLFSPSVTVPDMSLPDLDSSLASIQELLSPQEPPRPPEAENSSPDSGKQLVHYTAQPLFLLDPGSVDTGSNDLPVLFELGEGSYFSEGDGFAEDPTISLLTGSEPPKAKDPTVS
# Sequence of ETV1 (P50549 whole entry): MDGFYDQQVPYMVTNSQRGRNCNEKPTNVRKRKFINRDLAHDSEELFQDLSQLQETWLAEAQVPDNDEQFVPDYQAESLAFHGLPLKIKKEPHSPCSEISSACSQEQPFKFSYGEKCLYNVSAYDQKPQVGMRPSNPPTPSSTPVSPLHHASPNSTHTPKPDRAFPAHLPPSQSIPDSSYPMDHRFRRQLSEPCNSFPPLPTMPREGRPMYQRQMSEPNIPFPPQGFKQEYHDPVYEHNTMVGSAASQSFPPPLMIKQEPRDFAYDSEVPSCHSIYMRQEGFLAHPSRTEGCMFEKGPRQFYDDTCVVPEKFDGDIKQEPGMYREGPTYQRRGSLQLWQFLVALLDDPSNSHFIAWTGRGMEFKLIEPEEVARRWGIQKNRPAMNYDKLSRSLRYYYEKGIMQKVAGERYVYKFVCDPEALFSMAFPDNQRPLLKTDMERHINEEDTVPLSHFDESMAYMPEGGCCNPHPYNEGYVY
sequence,measurement,setting,value
TATATA,binding signal,FEV,"1.21 fold enrichment (6-mer frequency, TF over GST control)"
same,binding signal,ETV5,"1.28 fold enrichment (6-mer frequency, TF over GST control)"
same,binding signal,HSF1,"1.42 fold enrichment (6-mer frequency, TF over GST control)"
same,binding signal,SPIC,"1.21 fold enrichment (6-mer frequency, TF over GST control)"
same,binding signal,ELF4,"1.31 fold enrichment (6-mer frequency, TF over GST control)"
same,binding signal,ELK4,"1.38 fold enrichment (6-mer frequency, TF over GST control)"
same,binding signal,ETV2,"1.08 fold enrichment (6-mer frequency, TF over GST control)"
same,binding signal,ELF3,"1.35 fold enrichment (6-mer frequency, TF over GST control)"
same,binding signal,CRX,"1.63 fold enrichment (6-mer frequency, TF over GST control)"
same,binding signal,ETV1,"1.18 fold enrichment (6-mer frequency, TF over GST control)"
same,binding signal,ERF,"1.24 fold enrichment (6-mer frequency, TF over GST control)"
same,binding signal,ETV3L,"1.23 fold enrichment (6-mer frequency, TF over GST control)"
same,binding signal,ETS2,"1.31 fold enrichment (6-mer frequency, TF over GST control)"
same,binding signal,SPDEF,"1.35 fold enrichment (6-mer frequency, TF over GST control)"
same,binding signal,ETV7,"1.27 fold enrichment (6-mer frequency, TF over GST control)"
same,binding signal,ELF5,"1.23 fold enrichment (6-mer frequency, TF over GST control)"
same,binding signal,ETV3,"1.34 fold enrichment (6-mer frequency, TF over GST control)"
same,binding signal,ETV6,"1.28 fold enrichment (6-mer frequency, TF over GST control)"
